PubChem BioAssay (NCI)
Values joined by “and” are separate entries in the source; they are usually repeats but may differ in a detail not shown here. Identical values can stand only once. Compounds without any hit were thinned out: in the full panel of roughly 79,000, 15% have a hit. Where a structure was tested more than once in an assay, its records may differ in their call. Active and inactive are the calls of the source. No stated cut-off is given here; in the data, active means growth inhibition above about 70%; inactive means the rest. *1 amine or outer side, *2 acyl side, *3 side chain or, on linkers, in order; H or OH if unused. Where a SMILES comes first, the peptide text is derived from it. Bridges are numbered along the chain shown (N, C = ends). Roman numbers before positions name the chains, in order. [ ]: non-standard residue; d: D form. Actinocin(9to1) = Cc1c2oc3c(C)ccc(C(=O)[*:1])c3nc-2c(C(=O)[*:2])c(N)c1=O; NMeY = CN[CH](Cc1ccc(O)cc1)C(=O)O; Sar = CNCC(=O)O

Assays:
[1] = NCI Yeast Anticancer Drug Screen. Data for the rad50 strain (AID 155);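 further: 0% = growth of vehicle-only cultures of the same strain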; conditions: S. cerevisiae rad50 strain growth inhibition; at 50.0 µM; stronger effect = higher value
Procedure, shortened: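 Growth of the mutant yeast was measured after compound exposure and referenced to vehicle-treated cultures.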

[2] = NCI Yeast Anticancer Drug Screen. Data for the mec2-1 strain (AID 157); conditions: S. cerevisiae mec2-1 strain, at 50.0 µM, stronger effect = higher value
Procedure, shortened: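 Using mec2-1 yeast: add compound, measure growth, express inhibition versus vehicle-treated cultures.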

[3] = NCI Yeast Anticancer Drug Screen. Data for the sgs1 mgt1 strain (AID 161);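 further: 0% = growth of cultures given vehicle only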; conditions: S. cerevisiae sgs1 mgt1 strain, at 50.0 µM, stronger effect = higher value
Procedure, shortened: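 This yeast growth screen uses a strain with defined DNA-repair lesions; compound-treated growth is compared with vehicle-treated growth.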

[4] = NCI Yeast Anticancer Drug Screen. Data for the cln2 rad14 strain (AID 165);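 further: 0% = growth equal to vehicle treated cultures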; conditions: S. cerevisiae cln2 rad14 strain, at 50.0 µM, stronger effect = higher value
Procedure, shortened: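 Yeast strain cln2 rad14, bearing defects in cell cycle control and DNA repair, serves as the test system; values reflect growth inhibition compared with vehicle.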

[5] = NCI Yeast Anticancer Drug Screen. Data for the bub3 strain (AID 167); conditions: S. cerevisiae bub3 mutant strain, at 50.0 µM, stronger effect = higher value
Procedure, shortened: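 Whole-cell yeast assay. The mutant strain was incubated with compounds, and growth inhibition was determined by comparison with vehicle-treated cells.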

[6] = NCI Yeast Anticancer Drug Screen. Data for the mlh1 rad18 strain (AID 175); conditions: S. cerevisiae mlh1 rad18 strain growth inhibition; at 50.0 µM; stronger effect = higher value
Procedure, shortened: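 Steps: expose repair-defective yeast to compound; measure growth; express inhibition against vehicle-treated controls.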

Compound	growth inhibition [1]	growth inhibition [2]	growth inhibition [3]	growth inhibition [4]	growth inhibition [5]	growth inhibition [6]
CC(C)(O)CN/C=C(\C(=O)OC(C)(C)C)N1C(=O)c2ccccc2C1=O	17.1% (inactive) and -17% (inactive)	3% (inactive) and -6.7% (inactive)	13.8% (inactive) and -5.45% (inactive)	-39% (inactive) and -11.5% (inactive)	-1.65% (inactive) and -4.95% (inactive)	2.8% (inactive) and 17.6% (inactive)
Nc1ccc(C(=O)NCC(=O)O)cc1	13.4% (inactive) and 10.3% (inactive)	3.65% (inactive) and -4.8% (inactive)	3.25% (inactive) and 5.05% (inactive)	-41.3% (inactive) and 15.2% (inactive)	6.75% (inactive) and -3.5% (inactive)	0.4% (inactive) and 16.7% (inactive)
Cc1c2oc3c(C)ccc(C(=O)NC4C(=O)NC(C(C)C)C(=O)N5CCCC5C(=O)N(C)CC(=O)N(C)C(Cc5ccc(O)cc5)C(=O)OC4C)c3nc-2c(C(=O)NC2C(=O)NC(C(C)C)C(=O)N3CCCC3C(=O)N(C)CC(=O)N(C)C(Cc3ccc(O)cc3)C(=O)OC2C)c(N)c1=O (stereo unspecified) (I: TVP[Sar][NMeY] / II: TVP[Sar][NMeY]; ester I:1-I:C, II:1-II:C; linker I:N-II:N via Actinocin(9to1); configuration not given here)	-11.3% (inactive) and -12.8% (inactive)	0.3% (inactive) and 1.3% (inactive)	-3.65% (inactive) and -1.8% (inactive)	4.7% (inactive) and 26.5% (inactive)	-8.7% (inactive) and 0.35% (inactive)	-25.1% (inactive) and -32.2% (inactive)
CC12CCC(C(=O)OC1=O)C2(C)C (stereo unspecified)	3.8% (inactive) and -0.45% (inactive)	-8.2% (inactive) and 4.05% (inactive)	-46.8% (inactive) and -13.5% (inactive)	28.1% (inactive) and -51% (inactive)	-29.8% (inactive) and 0.35% (inactive)	-55% (inactive) and -0.75% (inactive)
CC(C)C1C=C2CCC3C(C)(C(=O)O)CCCC3(C)C2CC1 (stereo unspecified)	79.6% (active) and 46.2% (inactive)	68.2% (inactive) and 58.1% (inactive)	22.8% (inactive) and 48% (inactive)	73.7% (active) and 65.3% (inactive)	65.2% (inactive) and 44.9% (inactive)	81.7% (active) and 49.9% (inactive)
CCOC(=O)C(=O)Cc1cnc2ccccc2n1	1.95% (inactive) and 3.05% (inactive)	7.55% (inactive) and -4.8% (inactive)	-18.8% (inactive) and -8.3% (inactive)	3.6% (inactive) and 10.7% (inactive)	-1.2% (inactive) and 7.2% (inactive)	16.2% (inactive) and -5.05% (inactive)
Cc1nc2ccc(Br)cc2c(=O)n1-c1ccc(NC2OC(CO)C(O)C(O)C2O)cc1 (stereo unspecified)	49.9% (inactive) and -0.75% (inactive)	36.6% (inactive) and -23.4% (inactive)	-33.1% (inactive) and 0.7% (inactive)	-3.65% (inactive) and -35.2% (inactive)	-49.1% (inactive) and -7.65% (inactive)	-60.5% (inactive) and -10.8% (inactive)
CCCC(=O)Oc1ccc(C(C)C)cc1	6% (inactive) and 13.8% (inactive)	-22.3% (inactive) and -1.45% (inactive)	-8.2% (inactive) and 2.05% (inactive)	10.4% (inactive) and -31.6% (inactive)	-9.75% (inactive) and 13.3% (inactive)	5.8% (inactive) and 10.1% (inactive)
C/C=C(\Br)C(=O)O	-8.1% (inactive) and 24.1% (inactive)	-10.7% (inactive) and -5.4% (inactive)	1.7% (inactive) and 0.25% (inactive)	-10.1% (inactive) and -19.2% (inactive)	-15.1% (inactive) and 5.8% (inactive)	9.25% (inactive) and 12.8% (inactive)
COc1cc2c(cc1OC)C1Cc3cc(OC)c(OC)cc3C(C2)N1C	23.4% (inactive) and -37.9% (inactive)	4.4% (inactive) and -16.9% (inactive)	-6.2% (inactive) and -5% (inactive)	6.8% (inactive) and 2.6% (inactive)	-5.25% (inactive) and -3.2% (inactive)	-45% (inactive) and -24.2% (inactive)
OCC(O)C(O)C1OC(O)C(O)C(O)C1O (stereo unspecified)	1.1% (inactive) and -15.8% (inactive)	0.45% (inactive) and -15.2% (inactive)	3.1% (inactive) and -4.25% (inactive)	-8.25% (inactive) and -17.1% (inactive)	0.25% (inactive) and -1.65% (inactive)	7.85% (inactive) and -7.65% (inactive)
NC(N)=NC(N)=Nc1ccc(S(N)(=O)=O)cc1	21.6% (inactive) and 10.5% (inactive)	14.7% (inactive) and 4.3% (inactive)	13.4% (inactive) and 14.7% (inactive)	-13.8% (inactive) and -48.6% (inactive)	34.2% (inactive) and -9.8% (inactive)	34.2% (inactive) and 18.5% (inactive)
CC(=O)OCC1OC(n2c(C)c(C)cc(C#N)c2=S)C(OC(C)=O)C(OC(C)=O)C1OC(C)=O (stereo unspecified)	-18.1% (inactive) and 18.2% (inactive)	-10.2% (inactive) and -13.2% (inactive)	-4.8% (inactive) and -4.05% (inactive)	-23.4% (inactive) and 18.9% (inactive)	-2.2% (inactive) and 18.7% (inactive)	4.3% (inactive) and 14.9% (inactive)
O=C1c2ccccc2C(=O)c2c(O)ccc(O)c21	51.5% (inactive) and 39.8% (inactive)	37.2% (inactive) and 11.2% (inactive)	54.1% (inactive) and 21.6% (inactive)	24.4% (inactive) and 33.8% (inactive)	52% (inactive) and 28.9% (inactive)	50.5% (inactive) and 13.8% (inactive)
C/C(=N\NS(C)(=O)=O)C(C)(C)C	-5.05% (inactive) and 16.1% (inactive)	-0.2% (inactive) and 11.1% (inactive)	2.35% (inactive) and 21.3% (inactive)	-5.35% (inactive) and 6.5% (inactive)	-35.5% (inactive) and -20.8% (inactive)	-13% (inactive) and 17.8% (inactive)
O=C1OCC/C1=C\c1ccco1	9.55% (inactive) and -9.2% (inactive)	2.2% (inactive) and 3.9% (inactive)	6.15% (inactive) and 9.15% (inactive)	-19.1% (inactive) and 10.9% (inactive)	-6.75% (inactive) and 17.9% (inactive)	10.3% (inactive) and -6.35% (inactive)
COC(=O)C(C)(C)O	-1.2% (inactive) and 20.4% (inactive)	8.2% (inactive) and -28.9% (inactive)	-4.15% (inactive) and -12% (inactive)	-26.9% (inactive) and -75.2% (inactive)	1.95% (inactive) and -19.1% (inactive)	3.1% (inactive) and 1.55% (inactive)
COC1OCCC(n2c(C)cc3c(N)ncnc32)C1O (stereo unspecified)	-7.3% (inactive) and 1.55% (inactive)	-19.2% (inactive) and -8.6% (inactive)	-28.6% (inactive) and -11.8% (inactive)	-4.15% (inactive) and -1.7% (inactive)	-22.1% (inactive) and -20.6% (inactive)	-29.2% (inactive) and 2.05% (inactive)
CCSC(SCC)C(OC(C)=O)C(OC(C)=O)C(COC(C)=O)OC(C)=O (stereo unspecified)	-2.1% (inactive) and -16.1% (inactive)	-2.3% (inactive) and -2.8% (inactive)	8.1% (inactive) and 4.4% (inactive)	-40% (inactive) and -18.2% (inactive)	-7.25% (inactive) and -3.55% (inactive)	16.6% (inactive) and 10.9% (inactive)
Cc1ccc2ccccc2[n+]1C	31.9% (inactive) and -24.6% (inactive)	-7.45% (inactive) and -34.3% (inactive)	-1.25% (inactive) and -16.4% (inactive)	-36.9% (inactive) and 1.2% (inactive)	-1.5% (inactive) and -26.8% (inactive)	-5.4% (inactive) and -20.4% (inactive)
O=c1oc2c(O)c(O)cc3c(=O)oc4c(O)c(O)cc1c4c23	25.8% (inactive) and 6.65% (inactive)	18.6% (inactive) and -20.1% (inactive)	34.7% (inactive) and -10.7% (inactive)	19% (inactive) and -8.75% (inactive)	29% (inactive) and -35.9% (inactive)	-8.1% (inactive) and -19.1% (inactive)
